Legend:
Format in all cases: functional
Plasmodium falciparum [1] = assay: GSK_TCMDC: Inhibition of Plasmodium falciparum 3D7 in whole red blood cells, using parasite LDH activity as an index of growth. Test compounds present at 2uM
Plasmodium falciparum [2] = assay: GSK_TCMDC: Inhibition of Plasmodium falciparum Dd2 in whole red blood cells, using parasite LDH activity as an index of growth. Test compounds present at 2uM
HepG2 = assay: GSK_TCMDC: Percent inhibition of human HepG2 cell line. Test compounds present at 10uM.

| Compound | Inhibition (Plasmodium falciparum [1]) | Inhibition (Plasmodium falciparum [2]) | Inhibition (HepG2) |
| --- | --- | --- | --- |
| Cl.N=C1N=C(N)NCN1OCc1ccc(Cl)c(Cl)c1 | 95% | 4% | 14% |
| CCCCCCN1CCCN(Cc2ccc(C(=O)Nc3ccc(F)c(F)c3)cc2)CC1.O=C(O)C(F)(F)F | 84% | 48% | 50% |
| CC(C)NCc1ccc(-c2ccc(NS(=O)(=O)c3cccc4cccnc34)cc2)cc1.O=C(O)C(F)(F)F | 90% | 45% | 27% |
| CCCNC[C@@H](O)[C@H](Cc1ccccc1)NC(=O)c1cc(NCC)cc(N2CCCC2=O)c1 | 100% | 76% | 0% |
| Cc1cccc(CN2CCC(CNC(=O)c3cc4c(-c5ccccc5F)nn(C)c4s3)CC2)c1 | 85% | 15% | 18% |
| Cl.Oc1ccc2c(c1NCC1CCCCC1)CCCC2 | 99% | 99% | 11% |
| CC1CCN(C(=O)C(Cc2c[nH]c3ccccc23)NS(=O)(=O)c2ccc(Cl)cc2)CC1 (stereo not drawn) | 100% | 99% | 0% |
| O=C(N[C@@H](Cc1ccccc1)C(=O)NCc1cccc2ccccc12)c1ccc(O)c(-c2ccc(Cl)c(Cl)c2)c1 | 100% | 97% | 0% |
| Cn1nc(C(F)(F)F)c(-c2ccc(Br)cc2)c1NC(=O)Cc1ccccc1F | 100% | 100% | 6% |
| COc1ccc(F)cc1-c1ccccc1CNC(=O)c1cnn(-c2ccc([N+](=O)[O-])cc2)c1C(F)(F)F | 89% | 75% | 0% |
| Cc1cccc2nc(-c3ccc(-c4ccc(NC(=O)NCc5ccccc5)cc4)s3)[nH]c12 | 93% | 8% | 79% |
| NS(=O)(=O)Cc1cccc(-c2ccnc3ccc(-c4cccc(S(N)(=O)=O)c4)cc23)c1 | 98% | 42% | 39% |
| CCCNCc1ccc(-c2ccc(CN(CCOC)C(=O)c3nn(-c4ccccc4)nc3C)cc2)nc1.O=C(O)C(F)(F)F | 99% | 71% | 18% |
| CCOc1cc(C(=O)N[C@@H](Cc2ccccc2)[C@H](O)CNC(C)(C)c2cccc(OC)c2)cc(N2CCCS2(=O)=O)c1 | 99% | 99% | 0% |
| O=C(/C=C/c1ccc(CNCCN2CCOCC2)cc1)NCCc1ccccc1 | 94% | 3% | 9% |
| O=C(N[C@@H](Cc1ccccc1)[C@H](O)CNC1CCCCC1)c1cc(C2CCCC2)cc(N2CCCC2=O)c1 | 100% | 98% | 17% |
| COc1cc(N)c(Cl)cc1C(=O)NC1CCC(NCC2CCCCC2)CC1.Cl (stereo not drawn) | 90% | 85% | 18% |
| O=c1c2ccccc2[nH]c2cc(Cl)ccc12 | 95% | 86% | 24% |
| CCCc1cc(Cc2cnc(N)nc2N)cc(CCC)c1OCCCCC(=O)OC | 94% | 0% | 0% |
| Cn1nc(C(F)(F)F)c(-c2ccc(F)cc2)c1NC(=O)Nc1ccccc1 | 100% | 99% | 3% |
| O=C(NCc1ccccc1F)c1ccc(N2CCC(NCc3cccc(-n4cccn4)c3)CC2)cc1 | 89% | 3% | 9% |

| Compound | Inhibition (Plasmodium falciparum [1]) | Inhibition (Plasmodium falciparum [2]) | Inhibition (HepG2) |
| --- | --- | --- | --- |
| FC(F)(F)Oc1ccc(-c2cnc3ccc(NCc4ccncc4)nn23)cc1 | 97% | 54% | 19% |
| Br.CCC(CCON1C(N)=NC(N)=NC1(C)C)c1ccc(Cl)c(Cl)c1 (stereo not drawn) | 94% | 98% | 68% |
| NC1=NC2(CCCCC2)N(OCCCCCCc2ccccc2)C(N)=N1 | 100% | 69% | 73% |
| O=S(=O)(Nc1cccc(F)c1CNCc1ccccn1)c1ccc(Cl)c(Cl)c1 | 92% | 34% | 45% |
| CCN(CC)CCOc1ccc(C(O)(C#CC(O)(c2ccccc2)c2ccc(OCCN(CC)CC)cc2)c2ccccc2)cc1 (stereo not drawn) | 99% | 99% | 81% |
| COc1cccc(C2CCN(CCCCNC(=O)c3ccc(NC(=O)c4ccc(Cl)cc4)cc3)CC2)c1 | 99% | 40% | 18% |
| Cc1cc(N/N=C/c2ccccc2[N+](=O)[O-])c2cc(F)ccc2n1 | 100% | 100% | 18% |
| Nc1ccc(-c2cnc3[nH]cc(-c4ccc(C(=O)O)cc4)c3c2)cn1.O=C(O)C(F)(F)F | 97% | 99% | 48% |
| CC(=O)Nc1ccc2[nH]cc(C3CCN(CC4CCC(NC(=O)/C=C/c5ccc(Cl)c(Cl)c5)CC4)CC3)c2n1 (stereo not drawn) | 100% | 79% | 17% |
| CCCCc1ccc(S(=O)(=O)Nc2ccc3c(c2)CCN(Cc2c[nH]c4cnccc24)CC3)cc1.O=C(O)C(F)(F)F | 99% | 12% | 41% |
| O=C(O)C(F)(F)F.Oc1ccc(CCCNc2nc(NCc3cccc4ccccc34)nc(N3CCNCC3)n2)cc1 | 100% | 4% | 9% |
| Cc1cccc2nc(-c3ccc(-c4ccc(CNCc5ccccc5)cc4)cc3)[nH]c12.O=C(O)C(F)(F)F | 99% | 90% | 5% |
| CCOc1ccc2[nH]c(C)cc(=NN=Cc3cccc(F)c3)c2c1 | 100% | 23% | 0% |
| CC(=O)N(Cc1nc(-c2cc(C(F)(F)F)cc(C(F)(F)F)c2)cs1)c1c(C)cccc1C | 100% | 99% | 0% |
| COc1ccc(C(=O)CCc2ccc(O)cc2)cc1 | 96% | 90% | 0% |
| Cc1ccc(C(=O)Nc2ccc(C)c(OC3CCN(CCC(C)C)C3)c2)cc1.O=C(O)C(F)(F)F (stereo not drawn) | 99% | 53% | 6% |
| O=C(Nc1cccc(-c2cccc(CN3CCCC3)c2)c1)c1ccc(Cl)cc1.O=C(O)C(F)(F)F | 93% | 32% | 50% |
| N#CC(c1ccc(F)cc1)c1ccc2c(C(F)(F)F)cc(C(F)(F)F)nc2n1 (stereo not drawn) | 97% | 89% | 9% |
| Nc1cc2c(C3CCN(CC4CCN(C(=O)/C=C/c5ccc(Cl)c(Cl)c5)CC4)CC3)c[nH]c2cn1 | 100% | 94% | 0% |
| COc1cc2nc(N3CCN(C(=O)c4c(Cl)nsc4-c4ccccc4Cl)CC3)nc(N)c2cc1OC.O=C(O)C(F)(F)F | 100% | 100% | 57% |
| CN(C)c1cc2c(Nc3ccc4nc(Cc5ccccc5)[nH]c4c3)ncnc2cn1 [GW301888X] | 85% | 29% | 11% |

| Compound | Inhibition (Plasmodium falciparum [1]) | Inhibition (Plasmodium falciparum [2]) | Inhibition (HepG2) |
| --- | --- | --- | --- |
| CC(C)(CNC(=O)C1CCN(CC2CCCCC2)CC1)c1nc(-c2ccc(Cl)c(O)c2)c(-c2ccncc2)[nH]1.Cl | 98% | 31% | 0% |
| CC(C)CNCc1cccc(-c2ccc(CN(CCCN3CCN(C)CC3)C(=O)/C=C/c3ccccc3)cc2)c1.O=C(O)C(F)(F)F | 92% | 90% | 48% |
| CC(=O)Nc1ccc(S(=O)(=O)NC2=NC(=N)N(OCc3ccc(Cl)c(Cl)c3)C(C)(C)N2)cc1 | 93% | 98% | 44% |
| O=C(Nc1ccc([N+](=O)[O-])cc1Br)c1cc2ccccc2nc1Cl | 97% | 68% | 0% |
| O=C(O)C(F)(F)F.Oc1ccc(CCNc2nc(NCc3ccccc3-c3ccc(C(F)(F)F)cc3)nc(N3CCCNCC3)n2)cc1 | 95% | 2% | 12% |
| CCNc1cc(C(=O)N[C@@H](Cc2ccccc2)[C@H](O)CNCc2cc(OC)cc(OC)c2)cc(N2CCCS2(=O)=O)c1.Cl | 99% | 86% | 0% |
| Cc1ccccc1C1CCN(C2CCC(NC(=O)/C=C/c3ccc4c(c3)OC(F)(F)O4)CC2)CC1 (stereo not drawn) | 100% | 39% | 75% |
| CCN(CC)CCN(Cc1ccc(-c2ccc(C(F)(F)F)cc2)cc1)C(=O)c1ccc(-c2ccc(C#N)cc2)cc1 | 89% | 31% | 38% |
| O=C(NCc1cccc(C(F)(F)F)c1)c1ccc(-c2nc3cc(F)c(F)cc3[nH]2)cc1 | 97% | 7% | 0% |
| Cc1cc(C)cc(N2C(N)=NC(N)=NC2(C)C)c1.Cl | 93% | 6% | 58% |
| Cc1cc(N2CCCCC2)nc2ccc(NC(=O)c3cc(=O)c4ccccc4o3)cc12 | 98% | 19% | 15% |
| O=C(NCCCc1ccccc1)c1ccc(O)c(-c2cc(Cl)cc(Cl)c2)c1 | 99% | 98% | 0% |
| COc1cccc(CCc2c(CCNCCCCCCNCCc3ccccc3)ccc(OC)c2OC)c1.Cl | 100% | 69% | 100% |
| CCn1c(-c2nc(-c3ccnc(N4CCN(C)CC4)c3)cnc2N)nc2cc(S(C)(=O)=O)ccc21 | 100% | 76% | 44% |
| O=C(NCCCN1CCC(NC(=O)c2ccc(-c3cccnc3)cc2)CC1)c1ccc(Cl)c(Cl)c1.O=C(O)C(F)(F)F | 94% | 23% | 17% |
| COc1ccccc1COc1c(C)nc(N)nc1N.Cl | 98% | 1% | 32% |
| O=C(NCCCCCN1CCC(c2c[nH]c3ccccc23)CC1)c1ccc(-c2ccccc2)nc1 | 87% | 13% | 43% |
| O=C(c1cccc(-c2ccc(-c3nc4cc(F)ccc4[nH]3)s2)c1)N1CCCCC1CN1CCC(O)C1 (stereo not drawn) | 100% | 85% | 23% |
| CCCNc1ccc(-c2cc(C(N)=O)c3[nH]cc(C4CCN(S(=O)(=O)CC)CC4)c3c2)cn1.O=C(O)C(F)(F)F | 99% | 42% | 6% |
